In PubChem BioAssay AID602208 (Johns Hopkins Ion Channel Center, 2012):
Results with a measured potency or affinity are listed apart. The source made the active and inactive calls.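 How the source made its calls: active means average duplicate choline uptake below buffer control mean minus 3 SD, with a fitted dose curve; inactive means the rest.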

Biological target: High affinity choline transporter 1 (Homo sapiens) (UniProt Q9GZV3)
Assay: inhibitors of CHT choline uptake, dose response, cell-based, 3H-choline uptake, CHT LV-AA trafficking mutant, CRC (AID 602208)
Settings: HEK293 CHT LV-AA cells

High affinity choline transporter 1 (Homo sapiens), sequence (Q9GZV3 whole entry, looked up): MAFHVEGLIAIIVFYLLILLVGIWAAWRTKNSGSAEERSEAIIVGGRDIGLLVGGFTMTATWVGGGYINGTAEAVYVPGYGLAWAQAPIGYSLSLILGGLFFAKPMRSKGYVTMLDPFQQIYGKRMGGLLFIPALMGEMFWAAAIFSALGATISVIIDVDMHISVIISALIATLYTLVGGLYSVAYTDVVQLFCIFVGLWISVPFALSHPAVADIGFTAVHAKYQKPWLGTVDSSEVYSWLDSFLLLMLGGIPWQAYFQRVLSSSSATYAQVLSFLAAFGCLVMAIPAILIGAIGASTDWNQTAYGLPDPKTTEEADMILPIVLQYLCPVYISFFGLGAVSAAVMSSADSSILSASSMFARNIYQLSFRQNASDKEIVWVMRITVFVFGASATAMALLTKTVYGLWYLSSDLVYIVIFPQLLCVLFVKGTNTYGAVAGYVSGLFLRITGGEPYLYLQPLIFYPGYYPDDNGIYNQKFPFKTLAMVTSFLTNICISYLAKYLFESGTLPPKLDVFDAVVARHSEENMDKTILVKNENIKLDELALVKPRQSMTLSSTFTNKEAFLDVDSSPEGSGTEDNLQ

outcome, inactive:
CCN(CC)S(=O)(=O)c1cc(C(=O)Nc2nncs2)c(Cl)cc1Cl, Cc1cc(NS(=O)(=O)c2ccc(NC(=O)c3ccc(Cl)cc3Cl)cc2)no1, Cc1cc(C)c(C(=O)Nc2ccc(S(=O)(=O)Nc3ccccn3)cc2)c(C)c1, Cc1cc(NS(=O)(=O)c2ccc(NC(=O)C(C)Oc3cccc(C)c3C)cc2)nc(C)n1 (configuration not stated), CC1CCCCC1NC(=O)c1cccc(S(=O)(=O)N2CCN(C)CC2)c1 (configuration not stated), COc1cc(NS(=O)(=O)c2ccc(NC(=O)c3ccc(Cl)cc3Cl)cc2)ncn1, CCc1cccc(CC)c1NC(=O)c1cccc(S(=O)(=O)N2CCN(C)CC2)c1
